In PubChem BioAssay:
Where “and” joins values, the source holds several entries; their conditions need not be identical. Equal values may be shown once. Records with an inconclusive call do not appear. Calls of active or inactive are those of the source.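 The calls were made as follows, unless noted: active = compounds that lower viability of the colon cancer cells in the luminescence readout, with no numeric limit stated; inactive = the rest.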

Tests used:
[1] = Wnt pathway potentiators raising nuclear beta-catenin – imaging, WNT3A-conditioned medium, mouse C2C12, NPC library, primary screen (AID 1117326; in the data active = nuclear beta-catenin stimulation mostly above about 4.2%, no sharp cut-off; inactive = mostly below about 10%; also: reference of the scale not given here); conditions: stronger effect = higher value
[2] = stimulators of insulin release from INS-1E, primary screen, cell-based, 5 mM glucose, NPC library (AID 1117329;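 active = compound raises insulin release from rat beta cells at 5 mM glucose, no numeric limit stated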; also: reference of the scale not given here); conditions: rat INS-1E insulin secretion, at 10 µM, stronger effect = higher value
[3] = growth inhibition of GSK3B-pretreated HCT116 cells – cell-based, CellTiter-Glo, 0.2 to 20 µM (AID 1117336;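 active = compounds lowering colon cancer cell viability after pretreatment blocking the GSK3B kinase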); conditions: HCT116 viability after GSK3B inhibitor, at 20 µM, stronger effect = higher value
[4] = inhibition of endothelial tube formation, primary screen, imaging, VEGF stimulated, CD31 staining, tube area, NPC library (AID 1117340;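 active = compound that reduces growth-factor-driven endothelial tube area in a mixed cell culture, no cutoff stated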); conditions: VEGF-stimulated ADSC/ECFC co-culture, at 10 µM, stronger effect = higher value
[5] = GLP1 release stimulators, primary, NCI-H716, NPC library (AID 1117341;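 active = compound raises GLP1 secretion from the human gut endocrine cells, with no numeric limit stated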; also: reference of the scale not given here); conditions: NCI-H716 cells, at 10 µM, stronger effect = higher value
[6] = HCT116 colon cancer cell growth inhibition, primary screen, CellTiter-Glo luminescence, NPC library (AID 1117342;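 active = compounds that lower survival of HCT116 colon cancer cells in the luminescence readout, no numeric limit stated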); conditions: at 20 µM (top of the series)
[7] = reduced SW480 viability measured with CellTiter-Glo, NPC library, primary (AID 1117343); conditions: CellTiter-Glo luminescence; at 20 µM (top of the series) unless noted
[8] = NPC library primary testing for decreased DLD-1 cell viability via CellTiter-Glo (AID 1117346;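 active = compounds that lower survival of DLD-1 colon cancer cells in the luminescence readout, no cutoff given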); conditions: DLD-1 viability, CellTiter-Glo luminescence; at 20 µM (top of the series)
[9] = viability loss in pontine glioma line – cell-based, SU-DIPG-XVII, MIPE5.0, CellTiter-Glo, qHTS, dose response (AID 1347060; cut-off not given, nearly all actives have AC50 up to about 26 µM); conditions: CellTiter-Glo ATP luminescence
[10] = viability loss in pontine glioma line – cell-based, SU-DIPG-XIII, MIPE4.0, CellTiter-Glo, qHTS, dose response (AID 1347061; cut-off not given, nearly all actives have AC50 up to about 37 µM;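 also: cells exposed to compound for 48 hours before readout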); conditions: CellTiter-Glo ATP luminescence
[11] = viability loss in pontine glioma line – cell-based, JHH-DIPG-1, MIPE4.0, CellTiter-Glo, qHTS, dose response (AID 1347062; cut-off not given, nearly all actives have AC50 up to about 27 µM); conditions: JHH-DIPG-1 viability, CellTiter-Glo ATP luminescence
[12] = growth inhibition of DIPG cells – cell-based, MIPE5.0 library, qHTS (AID 1347068; cut-off not given, nearly all actives have IC50 up to about 30 µM); conditions: SU-DIPG-XXV viability
[13] = viability loss with induced miR-34 in A549 – imaging, A549 dox-inducible miR-34, nuclei and caspase counts, primary screen (AID 1347080;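 active = compounds whose cell count with miR-34 switched on is under 0.7 times the count with it off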); conditions: A549 miR-34 inducible, Hoechst nuclei count, 48 h
[14] = MELAS cybrid and Rieske KO viability enhancers – cell-based, MELAS cybrids, Rieske KO mouse fibroblasts, CellTiter-Glo, primary screen (AID 1508586;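 active = mean z-score across replicates of 1.96 or higher in either the MELAS or the Rieske mutant cell line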;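 also: z relative to plate mean and SD of compound and empty wells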); conditions: low glucose
[15] = P. berghei load reduction in hepatocytes – cell-based, HepG2, luciferase luminescence, HepG2 viability, primary screen (AID 624349; in the data active = parasite load remaining mostly below about 12%, no sharp cut-off; inactive = mostly above about 10%;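 also: 100% = mean of DMSO negative control wells on the same plate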); conditions: P. berghei liver stage in HepG2, luciferase luminescence, concentration not given here; parasite load remaining: stronger effect = lower value; viability: measured here: HepG2 viability without parasites
[16] = system: Aerobactin synthetase IucA (Klebsiella pneumoniae); experiment: inhibition of K. pneumoniae IucA enzyme – biochemical, Tocris library, absorbance (AID 1345561; call rule not given here;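 also: 100% = enzyme without compound and 0% = no enzyme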); conditions: purified IucA enzyme assay, absorbance (OD) read-out; stronger effect = lower value;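 tested at 8 µM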
[17] = galactose survival enhancers in mitochondrial complex I cybrids – cell-based, galactose medium, ATP luminescence, primary screen (AID 1645843;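 active = z-score of at least 1.8 in each of two replicates, scored against plate mean and spread of sample wells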;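 also: positive z means more ATP and so rescue of galactose-driven cybrid death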); conditions: complex I mutant cybrid cells, 72 h, stronger effect = higher value
[18] = biological target: NAD(+) hydrolase SARM1 (Homo sapiens) (UniProt Q6SZW1); experiment: blocking NAD cleavage by SARM1 SAM-TIR – cell lysate, NAD-Glo luminescence (AID 1508614;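 active = compound whose remaining NAD level is above about 45 nM, limit read from the data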;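 also: higher remaining NAD means stronger inhibition of SARM1 NADase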); conditions: SAM-TIR HEK293T lysate NADase, at 1 µM, stronger effect = higher value
[19] = stronger effect = lower value, cell number ratio, induced over uninduced
[20] = measured here: relative caspase fold change +Dox/-Dox
[21] = measured here: total cells with miR-34 induction, stronger effect = lower value
[22] = measured here: total cells without miR-34 induction
[23] = MELAS cybrid survival, CellTiter-Glo 48 h, stronger effect = higher value
[24] = Rieske KO mouse fibroblast survival, CellTiter-Glo 72 h

NAD(+) hydrolase SARM1 (Homo sapiens), sequence (Q6SZW1 whole entry, looked up): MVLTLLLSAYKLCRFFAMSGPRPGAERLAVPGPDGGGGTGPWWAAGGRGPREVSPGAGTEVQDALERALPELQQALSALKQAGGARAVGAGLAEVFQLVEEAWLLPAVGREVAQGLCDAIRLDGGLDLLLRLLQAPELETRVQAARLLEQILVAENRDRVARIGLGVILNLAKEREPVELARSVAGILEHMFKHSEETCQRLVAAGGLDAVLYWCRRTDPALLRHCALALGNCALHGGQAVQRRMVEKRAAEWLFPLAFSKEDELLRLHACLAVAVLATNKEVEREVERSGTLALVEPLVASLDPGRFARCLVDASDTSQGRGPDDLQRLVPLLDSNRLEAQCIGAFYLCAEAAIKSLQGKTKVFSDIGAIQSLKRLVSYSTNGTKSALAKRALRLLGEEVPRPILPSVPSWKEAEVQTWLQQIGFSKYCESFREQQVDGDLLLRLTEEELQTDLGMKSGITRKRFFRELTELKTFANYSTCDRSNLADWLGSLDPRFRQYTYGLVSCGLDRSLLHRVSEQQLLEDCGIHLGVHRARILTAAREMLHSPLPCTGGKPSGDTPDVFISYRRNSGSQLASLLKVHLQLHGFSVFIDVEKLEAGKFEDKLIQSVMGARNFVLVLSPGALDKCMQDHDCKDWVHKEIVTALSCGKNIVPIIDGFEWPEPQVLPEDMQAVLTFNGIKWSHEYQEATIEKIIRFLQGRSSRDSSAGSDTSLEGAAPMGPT

CCC(C)(Oc1ccc(C2(c3ccc(OC(C)(CC)C(=O)O)cc3)CCCCC2)cc1)C(=O)O (stereo not drawn)
9130: cell count [13, 21]
10200: cell count [13, 22]
-1.3%: nuclear beta-catenin stimulation ([1]; stimulation, at 2 µM)
inactive: nuclear beta-catenin stimulation ([1]; at 10 µM) -1.5% | insulin secretion stimulation [2] 1.2% | viability decrease [3] -30.5% | tube area decrease [4] 0.6% | GLP1 secretion stimulation [5] 4.1% | inhibition of viability [6] -3.43% | viability decrease (inhibition) [7] 15.4% | viability decrease (inhibition) [8] -14.6% | outcome [9] | outcome [10] | outcome [11] | outcome [12] | fold change [13, 19] 0.893 | z-score [14, 23] -0.322
0.926: fold change [13, 20]
0.575: z-score [14, 24]

CC(=O)SC[C@@H](C)C(=O)N1CCC[C@H]1C(=O)N[C@@H](Cc1ccccc1)C(=O)O
inactive: nuclear beta-catenin stimulation ([1]; at 10 µM) -0.2% | insulin secretion stimulation [2] 0% | viability decrease [3] -13.4% | tube area decrease [4] 7.4% | GLP1 secretion stimulation [5] 0.3% | inhibition of viability [6] 2.4% | viability decrease (inhibition) [7] -15.3% | viability decrease (inhibition) [8] -1.4% | outcome [9] | outcome [10] | outcome [11]
-1.6%: nuclear beta-catenin stimulation ([1]; stimulation, at 2 µM)

Nc1ccn(C2CO[C@H](CO)O2)c(=O)n1 (stereo partly drawn)
inactive: nuclear beta-catenin stimulation ([1]; at 10 µM) 1.3% | insulin secretion stimulation [2] 2% | viability decrease [3] -8.3% | tube area decrease [4] 7.2% | GLP1 secretion stimulation [5] 0.5% | inhibition of viability [6] 4.2% | viability decrease (inhibition) [7] -18.8% | viability decrease (inhibition) [8] 3.7% | outcome [9] | outcome [10] | outcome [11] | outcome [12]
0.3%: nuclear beta-catenin stimulation ([1]; stimulation, at 2 µM)

CNCCC(Oc1ccccc1OC)c1ccccc1 (stereo not drawn)
99.6% and 98.5%: viability [15]
-0.0039 and 1.57: z-score [14, 24]
inactive: parasite load remaining [15] 99.2% and 34.1% | nuclear beta-catenin stimulation ([1]; at 10 µM) -0.2% | insulin secretion stimulation [2] 8% | viability decrease [3] -108% | tube area decrease [4] 0.4% | GLP1 secretion stimulation [5] 1.3% | inhibition of viability [6] 1.93% | viability decrease (inhibition) [7] 16.6% | viability decrease (inhibition) [8] -38.2% | remaining activity [16] 107% | z-score [14, 23] -0.579 and 0.865 | z-score [17] -0.245 and -0.495 and 0.12
0.5%: nuclear beta-catenin stimulation ([1]; stimulation, at 2 µM)

CCCCCOC(=O)Nc1nc(=O)n([C@@H]2O[C@H](C)[C@@H](O)[C@H]2O)cc1F
inactive: nuclear beta-catenin stimulation ([1]; at 10 µM) 0.5% | insulin secretion stimulation [2] -0.1% | viability decrease [3] -9.5% | tube area decrease [4] 5.3% | GLP1 secretion stimulation [5] -0.5% | inhibition of viability [6] 0.7% | viability decrease (inhibition) [7] -2% | viability decrease (inhibition) [8] -8.6% | outcome [9] | outcome [10] | outcome [11] | outcome [12] | remaining NAD [18] 10 nM
-1.4%: nuclear beta-catenin stimulation ([1]; stimulation, at 2 µM)

CC(C)OC(=O)c1cc2c(OCC(O)CNC(C)(C)C)cccc2[nH]1 (stereo not drawn)
inactive: nuclear beta-catenin stimulation ([1]; at 10 µM) 0.4% | insulin secretion stimulation [2] 13.3% | viability decrease [3] 9.2% | tube area decrease [4] 1.9% | GLP1 secretion stimulation [5] 4.8% | viability decrease (inhibition) [8] 7.6% | remaining activity [16] 116% | fold change [13, 19] 0.915 | z-score [17] -0.48
active: inhibition of viability [6] 40.5% | viability decrease (inhibition) [7] 58.6%
5.8%: nuclear beta-catenin stimulation ([1]; stimulation, at 2 µM)
9290: cell count [13, 21]
0.769: fold change [13, 20]
10200: cell count [13, 22]
